# Source: publication PMC5540273 (PLoS ONE, 2017)
# Legend:
# Details in all cases: concentration: 1 μM, replicates: in singlicate; n = 1
# [1] = test system: MAP4K2
# [2] = test system: MAP4K3
# [3] = test system: MAP4K4
# [4] = test system: MAP4K5
# [5] = test system: MAPKAPK2
# [6] = test system: MAPKAPK5
# [7] = test system: MARK1
# [8] = test system: MARK2
# [9] = test system: MARK3
# [10] = test system: MARK4
# [11] = test system: MAST1
# [12] = test system: T1, MEK1
# T1 construct: gene MAP2K1
# [13] = test system: T2, MEK2
# T2 construct: gene MAP2K2
# [14] = test system: T3, MEK3
# T3 construct: gene MAP2K3
# [15] = test system: T4, MEK4
# T4 construct: gene MAP2K4
# [16] = test system: T5, MEK5
# T5 construct: gene MAP2K5
# [17] = test system: T6, MEK6
# T6 construct: gene MAP2K6
# [18] = test system: MELK
# [19] = test system: MERTK
# [20] = test system: MET
# 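Also: KINOMEscan kinase panel screen.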
Compound,%Inh [1] [%],%Inh [2] [%],%Inh [3] [%],%Inh [4] [%],%Inh [5] [%],%Inh [6] [%],%Inh [7] [%],%Inh [8] [%],%Inh [9] [%],%Inh [10] [%],%Inh [11] [%],%Inh [12] [%],%Inh [13] [%],%Inh [14] [%],%Inh [15] [%],%Inh [16] [%],%Inh [17] [%],%Inh [18] [%],%Inh [19] [%],%Inh [20] [%]
COc1ccc2cc(-c3nc(-c4ccccc4C(C)C)[nH]c3-c3ccncc3)ccc2c1 [SB-660566],0,0,31,3,16,0,7,0,0,3,2,0,0,0,65,11,45,26,33,0
O=C(Nc1n[nH]c2cc(-c3ccsc3)ccc12)C1CC1 [SB-732932],25,0,18,2,0,24,0,24,0,12,36,11,16,17,18,50,0,0,14,0
CCn1c(-c2c(N)noc2C)nc2cnccc21 [SB-737856],0,2,10,0,19,0,0,0,0,0,0,0,2,0,0,32,70,0,1,0
COC(=O)C(Cc1ccccc1)NC(=O)NC1CCN(c2ccnc(Nc3ccc(F)cc3)n2)C1 (stereo not drawn) [GSK1379714],0,0,9,3,21,0,0,8,0,4,42,35,0,31,0,54,4,40,0,0
COc1ccc(Nc2nccc(N3CCC(NC(=O)c4cc5ccccc5s4)C3)n2)cc1 (stereo not drawn) [GSK1379738],0,2,0,0,0,0,0,0,3,0,0,0,0,0,23,10,0,0,0,0
Cc1ccc(NC(=O)Nc2ccc(Cl)c(C(F)(F)F)c2)cc1-c1ccc(C(=O)Nc2ccncc2)cc1 [GSK1398470],0,8,29,12,7,0,0,13,8,0,0,0,0,0,24,29,0,13,0,13
Cc1c(Cn2c3ccccc3n3c(=O)cc(N4CCOCC4)nc23)cccc1C(F)(F)F [GSK2306394],2,0,11,8,0,0,0,0,0,0,0,0,0,0,17,59,0,66,33,0
CNc1nc(-c2ccc3c(N)n[nH]c3c2)cc(N2C[C@@H](C(=O)NC3CCCCC3)OC[C@H]2C)n1 [GSK2375584],0,0,15,9,17,2,10,0,0,18,0,8,11,0,11,14,0,57,2,0
COc1ccc(CSc2nnc(-c3ccc4nccn4c3)o2)cc1C(F)(F)F,37,16,7,3,33,27,10,44,0,6,0,13,21,43,51,0,0,16,5,2
COc1cccc(C2=C(Nc3cc(Cl)c(O)c(Cl)c3)C(=O)NC2=O)c1 [SB-390767],0,0,0,1,15,0,0,0,0,0,1,0,0,0,0,17,0,17,0,0
Cc1c(Cn2c(C)c(C)n3c(=O)cc(N4CCOCC4)nc23)cccc1C(F)(F)F [GSK2328680],0,0,0,0,16,0,0,0,19,0,0,0,0,0,0,0,0,1,0,0
Nc1cccc(-c2ccc3c(N)n[nH]c3c2)n1 [GSK2192730],59,0,0,0,0,0,0,10,0,0,0,3,22,3,1,31,18,0,0,0
CC[C@@H]1CO[C@H](C(=O)Nc2ccccc2)CN1c1cc(-c2ccc3c(N)n[nH]c3c2)nc(NC)n1 [GSK2376236],0,0,0,0,0,0,0,5,0,0,0,5,13,0,0,0,0,56,3,0
Cc1cccc2c(-c3ccncn3)c(-c3ccc(F)cc3)nn12 [GW515532],0,12,7,0,8,0,0,0,5,0,7,0,0,0,19,10,0,0,15,0
Cl.Cl.Cl.N#Cc1ccc(CCNc2nccc(-c3cccc(CN4CCNCC4)c3)n2)cc1 [GSK2137462],0,8,21,4,0,0,0,6,25,0,0,0,0,5,20,35,7,38,20,0
Cc1ccc(NC(=O)Nc2ccccc2F)cc1-c1ccc(C(=O)Nc2ccncc2)cc1 [GSK1398477],0,21,29,27,37,0,8,5,0,19,0,0,0,0,26,37,0,14,31,0
c1ccc(-c2ccnc3[nH]ccc23)cc1 [SB-693578],32,22,0,0,26,0,100,0,0,62,44,49,29,10,28,45,0,0,15,0
O=c1cc(N2CCOCC2)nc2n(Cc3ccccc3F)ccn12 [GSK2297428],0,0,0,0,0,0,100,0,0,69,0,0,0,0,0,0,0,0,42,0
Fc1ccc(-c2nc3n(c2-c2ccncc2)CCS3)cc1 [GI98581],0,0,26,11,1,0,0,0,0,12,0,0,0,0,12,14,0,5,12,0
COc1cccc(NC(=O)Nc2ccc(C)c(-c3ccc(C(=O)Nc4ccncc4)cc3)c2)c1 [GSK1398474],0,0,24,16,5,0,94.1,18,0,20,0,0,0,0,42,8,0,0,35,16
Cc1ccc(-c2nc(Nc3ccncc3)c3ccccc3n2)s1 [GSK189015],0,19,23,15,25,0,7,0,22,13,0,11,1,0,11,17,0,0,11,10

Compound,%Inh [1] [%],%Inh [2] [%],%Inh [3] [%],%Inh [4] [%],%Inh [5] [%],%Inh [6] [%],%Inh [7] [%],%Inh [8] [%],%Inh [9] [%],%Inh [10] [%],%Inh [11] [%],%Inh [12] [%],%Inh [13] [%],%Inh [14] [%],%Inh [15] [%],%Inh [16] [%],%Inh [17] [%],%Inh [18] [%],%Inh [19] [%],%Inh [20] [%]
Nc1ncnc2occ(-c3ccc4c(c3)CCN4C(=O)Cc3cc(F)ccc3F)c12 [GSK2645446],0,35,0,11,11,0,0,0,0,0,0,0,0,0,2,92.3,0,3,34,0
COC(=O)C(NC(=O)NC1CCN(c2ccnc(Nc3ccc(F)cc3)n2)C1)c1ccccc1 (stereo not drawn) [GSK1379712],0,0,1,2,18,6,0,7,1,8,0,19,0,0,16,86,0,20,0,0
COc1ccc(CSc2nnc(-c3ccc4ncsc4c3)o2)cc1C(F)(F)F,0,0,0,0,0,0,0,24,0,2,0,0,9,9,0,0,24,0,16,0
COC(=O)c1cccc(NC(=O)NC2CCN(c3ccnc(Nc4ccc(OC)cc4)n3)C2)c1 (stereo not drawn) [GSK1379746],0,0,0,0,14,0,0,0,4,0,13,0,0,0,34,33,0,0,22,0
COC(=O)c1cccc(NC(=O)NC2CCN(c3ccnc(Nc4ccc(F)cc4)n3)C2)c1 (stereo not drawn) [GSK1379725],0,0,1,0,15,0,0,0,42,0,0,0,0,0,36,12,0,0,2,0
Cc1ccc(NC(=O)c2ccc(Cl)cc2)cc1-c1ccc(C(=O)Nc2ccncc2)cc1 [GSK1398467],0,0,13,3,24,0,36,80,0,0,0,0,0,0,3,0,0,0,18,0
CCCCc1nn2ncccc2c1-c1ccnc(NC2CC2)n1 [GW684374],0,0,0,0,0,0,0,0,0,0,0,0,0,8,7,9,10,15,5,0
COc1nccc(-c2c(-c3ccc(F)cc3)ncn2CCCN2CCOCC2)n1 [SB-282852],0,0,0,0,5,0,0,7,24,0,20,0,25,31,23,7,0,0,19,0
CNC(=O)c1ccc(C)c(-n2c(C)cc(OCc3ccc(F)cc3F)c(Br)c2=O)c1,0,0,0,0,0,0,0,1,0,0,0,0,0,0,0,0,0,14,0,0
Cc1ccccc1-c1cc(-c2c[nH]nc2-c2ccccn2)ccn1 [GW680061],0,0,0,0,24,0,0,0,0,0,6,0,0,0,4,5,0,0,16,0
COc1cc2ncnc(Nc3cccc(Br)c3)c2cc1OC.Cl [GI230329],0,0,0,0,0,0,0,0,0,5,20,0,0,0,20,86,0,0,45,0
COc1ccc(Nc2nccc(-c3ccc(NC(=O)c4cc5cc(F)ccc5[nH]4)cc3)n2)cc1 [GSK1229496],0,0,0,0,0,0,0,0,0,0,0,0,0,20,0,6,0,0,18,0
CNc1nc(-c2ccc3c(N)n[nH]c3c2)cc(N2C[C@@H](C(=O)Nc3ccccc3)CC[C@H]2C)n1 [GSK2298859],0,0,6,0,0,0,0,0,0,11,0,0,0,0,7,7,0,58,35,0
CS(=O)(=O)Cc1ccc(Nc2nccc(-c3c(-c4cccc(NC(=O)C5CCCCC5)c4)nn4ncccc34)n2)cc1 [GSK350559],36,0,0,10,0,39,37,0,0,5,39,32,19,42,16,98.3,0,0,12,10
Nc1nccc(-c2c(-c3ccc(F)cc3)ncn2C2CCN(Cc3ccccc3)CC2)n1 [SB-219980],19,16,10,73,0,0,5,1,0,1,4,7,9,19,38,28,21,15,0,0
Cc1ccccc1Cn1ccn2c(=O)cc(N3CCOCC3)nc12 [GSK2269905],0,0,0,0,19,0,99.2,0,0,96.6,0,0,0,0,27,13,0,0,25,0
O=C1NC(=O)C(c2ccc(Cl)cc2)=C1Nc1ccc(O)cc1 [SB-340867],0,0,0,0,8,0,0,1,20,0,24,0,0,9,0,8,0,1,0,0
Cn1cnc2c(N)ncnc21 [SKF-97623],0,14,0,13,25,0,0,0,0,0,44,0,0,13,0,23,0,0,16,2
CC(C)c1cc(-c2ccc3c(N)n[nH]c3c2)nc(N)n1 [GSK2250882],0,0,1,0,23,0,0,9,0,0,0,0,0,0,8,29,5,15,21,0
O=C(Nc1n[nH]c2nc(-c3cccs3)c(Br)cc12)C1CCCC1 [SB-743341],0,0,0,0,5,17,22,8,2,19,12,15,14,18,23,31,0,0,0,0
COc1ccc(Nc2nccc(N3CCC(NC(=O)C(C)c4ccc(Cl)cc4)CC3)n2)cc1 (stereo not drawn) [GSK1379812],0,0,3,0,6,0,15,19,0,22,0,0,0,0,5,10,0,0,22,0
